In PubChem BioAssay (EPA / NIEHS):
Results filed as inconclusive are left out. Activity calls are given as the source filed them. Rule for the calls, unless noted: active = hit-call score of the fitted dose curve at least 0.9, where 1 is the maximum; inactive = score below 0.9.

How the values were obtained:
[1] = ATG_PBREM_CIS: Attagene CIS-FACTORIAL HepG2 Assay for human Phenobarbital-responsive Enhancer Module (PBREM) (AID 2282955); settings: HepG2 PBREM cis-reporter, Attagene multiplexed transcription; actives raise or lower the signal
Method in brief: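 Multiplexed cis-reporter readout in human hepatoma HepG2 cells; PBREM-regulated transcript quantified after 24 h exposure by fluorescent RT-PCR fragment analysis. Signal changes up or down fitted relative to DMSO.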

[2] = ATG_PXRE_CIS: Attagene CIS-FACTORIAL HepG2 Assay for human Pregnane X Receptor Element (PXRE) (AID 2282957); settings: HepG2 Attagene CIS-FACTORIAL PXRE reporter, mRNA; actives raise or lower the signal
Method in brief: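 Cells: HepG2, transiently transfected reporter units under cis promoter control. Exposure: 24 h. Detection: reporter mRNA via RT-PCR/CE fluorescence; bidirectional fitting, DMSO-referenced.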

[3] = ATG_PPRE_CIS: Attagene CIS-FACTORIAL HepG2 Assay for human Peroxisome Proliferator-activated Response Element (PPRE) (AID 2282958); settings: HepG2 PPRE cis-element reporter, Attagene transcription factor profiling; actives raise or lower the signal
Method in brief: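 DMSO served as negative control and baseline for bidirectional curve fitting. Signal came from PPRE-regulated reporter mRNA in HepG2 cells, measured 24 h post-dosing by RT-PCR, 6-FAM primer extension and capillary electrophoresis.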

[4] = ATG_RORE_CIS: Attagene CIS-FACTORIAL HepG2 Assay for human RAR-related Orphan Receptor Element (RORE) (AID 2282959); settings: HepG2 Attagene cis-factorial RORE reporter, mRNA; actives raise or lower the signal
Method in brief: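 Transfect HepG2 with MRTUs; treat 24 h; extract RNA; RT with oligo(dT); PCR with reporter-specific primers; 6-FAM primer extension; HpaI digest 2 h at 37 C; capillary electrophoresis. Fit vs DMSO, bidirectional.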

[5] = ATG_Sox_CIS: Attagene CIS-FACTORIAL HepG2 Assay for human SRY-box transcription factor (SOX) (AID 2282960); settings: HepG2 Attagene cis-factorial SOX reporter, mRNA; actives raise or lower the signal
Method in brief: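 Fluorescence-labelled cDNA fragments from reporter transcripts, sized by CE, give the signal. Cells: HepG2, transiently transfected with cis-regulated reporter units. Exposure 24 h; DMSO negative control; bidirectional curve fitting.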

[6] = target: Transcription factor Sp1 (Homo sapiens) (UniProt P08047); test: ATG_Sp1_CIS: Attagene CIS-FACTORIAL HepG2 Assay for human Specificity Protein 1 (Sp1) (AID 2282961); settings: HepG2 Sp1 cis-reporter transcription, actives raise or lower the signal
Method in brief: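 Chemicals are dosed onto HepG2 cells transfected with multiple cis-promoter reporter constructs, and after 24 h reporter RNA is reverse-transcribed, PCR-amplified and resolved by capillary electrophoresis for fluorescence quantitation; activity is scored up or down against DMSO.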

[7] = ATG_SREBP_CIS: Attagene CIS-FACTORIAL HepG2 Assay for human Sterol Regulatory Element Binding (SREBP) (AID 2282962); settings: HepG2 Attagene cis-factorial SREBP reporter, mRNA; actives raise or lower the signal
Method in brief: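 mRNA induction of transfected cis-promoter reporters in HepG2 cells, 24 h post-dose. Detection: RT-PCR with 6-FAM-labelled products, HpaI digest, capillary electrophoresis. DMSO served as negative control and baseline.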

[8] = target: Signal transducer and activator of transcription 3 (Homo sapiens) (UniProt P40763); test: ATG_STAT3_CIS: Attagene CIS-FACTORIAL HepG2 Assay for human Signal Transducer and Activator of Transcription 3 (STAT3) (AID 2282963); settings: HepG2, Attagene cis-factorial STAT3 reporter transcription; actives raise or lower the signal
Method in brief: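 Endogenous STAT3-responsive cis-element activity was read in transiently transfected HepG2 cells after 24 h treatment. Reporter transcripts were quantified via RT-PCR and capillary electrophoresis, with DMSO as negative control and bidirectional curve fitting.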

[9] = ATG_TA_CIS: Attagene CIS-FACTORIAL HepG2 Assay for human TA Basal Promoter (AID 2282964); settings: HepG2 Attagene CIS-factorial TA basal promoter reporter; actives raise or lower the signal
Method in brief: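 HepG2 cells transiently transfected with multiple reporter units under cis promoter elements, reporting endogenous transcription factor activity; this endpoint tracks the TA basal promoter as background control. Reporter mRNA after 24 h dosing measured by RT-PCR/capillary electrophoresis; bidirectional fits versus DMSO.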

[10] = ATG_TCF_b_cat_CIS: Attagene CIS-FACTORIAL HepG2 Assay for human T-Cell-Factor with beta-catenin (TCF/b-cat) (AID 2282965); settings: HepG2 TCF/beta-catenin cis-reporter transcription, actives raise or lower the signal
Method in brief: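 Measured: reporter mRNA in HepG2 transiently transfected with cis-promoter reporter units, 24 h after chemical addition. Fitting was bidirectional, DMSO as negative control.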

[11] = ATG_TAL_CIS: Attagene CIS-FACTORIAL HepG2 Assay for human TAL Basal Promoter (AID 2282966); settings: HepG2 Attagene cis-factorial TAL promoter reporter; actives raise or lower the signal;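 note: background control endpoint measuring basal TAL promoter reporter mRNA not a specific factor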
Method in brief: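 RT-PCR plus capillary electrophoresis quantifies reporter mRNA induction in transiently transfected HepG2 cells after 24 h chemical treatment. DMSO serves as negative control and baseline for bidirectional fitting.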

[12] = ATG_TGFb_CIS: Attagene CIS-FACTORIAL HepG2 Assay for human Transforming Growth Factor (TGF) (AID 2282967); settings: HepG2 Attagene CIS TGFb reporter, mRNA transcription; actives raise or lower the signal
Method in brief: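 HepG2 cells transiently transfected with cis-promoter-driven multiple reporter units measure endogenous TF activity; reporter mRNA quantified at 24 h by RT-PCR, FAM labeling, HpaI digestion and capillary electrophoresis. Bidirectional fit vs DMSO.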

[13] = ATG_VDRE_CIS: Attagene CIS-FACTORIAL HepG2 Assay for human Vitamin D Receptor Element (VDRE) (AID 2282968); settings: HepG2 VDRE cis-reporter transcription, actives raise or lower the signal
Method in brief: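 Reporter mRNA induction, quantified by capillary electrophoresis of fluorescently labelled RT-PCR products, was read 24 h after dosing HepG2 cells carrying transiently transfected cis-regulated reporter units; gain or loss relative to DMSO.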

[14] = target: Nuclear receptor subfamily 1 group I member 3 (Homo sapiens) (UniProt Q14994); test: ATG_CAR_TRANS: Attagene TRANS-FACTORIAL HepG2 Assay for human Constitutive Androstane Receptor (CAR) (AID 2282969; active = hit-call score of the fitted dose curve at least 0.9, where 1 is the maximum;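 note: activators raise reporter mRNA above DMSO so AC50 marks induction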); settings: HepG2 Attagene TRANS-FACTORIAL CAR reporter
Method in brief: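 Readout is reporter mRNA induction, quantified by fluorescent primer extension and capillary electrophoresis after RT-PCR. Cells were HepG2 transiently carrying chimeric NR-Gal4 constructs with GAL4-UAS reporters, treated for 24 h; activity scored upward from DMSO.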

[15] = target: Estrogen receptor (Homo sapiens) (UniProt P03372); test: ATG_ERa_TRANS: Attagene TRANS-FACTORIAL HepG2 Assay for human Estrogen Receptor alpha (ERa) (AID 2282970; active = hit-call score of the fitted dose curve at least 0.9, where 1 is the maximum); settings: HepG2 Attagene TRANS ERa GAL4 reporter, mRNA
Method in brief: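 Cells: HepG2, transiently transfected. Construct: GAL4-UAS reporter units regulated by exogenous NR-Gal4 chimeras. Time: 24 h. Detection: reporter mRNA by RT-PCR, capillary electrophoresis, fluorescence. Baseline: DMSO, upward fitting.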

[16] = target: Steroid hormone receptor ERR1 (Homo sapiens) (UniProt P11474); test: ATG_ERRa_TRANS: Attagene TRANS-FACTORIAL HepG2 Assay for human Estrogen-Related Receptor alpha (ERRa) (AID 2282971; active = hit-call score of the fitted dose curve at least 0.9, where 1 is the maximum); settings: HepG2 Attagene TRANS reporter, ERRa transactivation
Method in brief: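 Reporter transcripts from ERRa-Gal4 chimera activity measured in transiently transfected human HepG2 cells 24 hours after dosing, using RT-PCR with 6-FAM primer extension, HpaI digestion and capillary electrophoresis; DMSO is baseline.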

[17] = target: X-box-binding protein 1 (Homo sapiens) (UniProt P17861); test: ATG_Xbp1_CIS: Attagene CIS-FACTORIAL HepG2 Assay for human X-box Binding Protein 1 (XBP1) (AID 2282972); settings: HepG2 XBP1 cis-element reporter, Attagene multiplex; actives raise or lower the signal
Method in brief: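 Fluorescence-labelled cDNA fragments from reporter transcripts, separated by capillary electrophoresis, give the signal. Source: HepG2 cells transfected with promoter-driven reporter units, harvested 24 h post-dose. DMSO served as reference for bidirectional curve fitting.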

[18] = ATG_GAL4_TRANS: Attagene TRANS-FACTORIAL HepG2 Assay for GAL4 (Internal Marker) (AID 2282976; active = hit-call score of the fitted dose curve at least 0.9, where 1 is the maximum); settings: HepG2 Attagene TRANS GAL4 internal marker reporter
Method in brief: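 In transfected human HepG2 liver cells dosed 24 h, GAL4 reporter mRNA serves as a baseline marker. Detection by RT-PCR with fluorescent capillary electrophoresis, activity fitted upward relative to DMSO.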

X-box-binding protein 1 (Homo sapiens), sequence (P17861 whole entry, looked up, the tested form may be a part): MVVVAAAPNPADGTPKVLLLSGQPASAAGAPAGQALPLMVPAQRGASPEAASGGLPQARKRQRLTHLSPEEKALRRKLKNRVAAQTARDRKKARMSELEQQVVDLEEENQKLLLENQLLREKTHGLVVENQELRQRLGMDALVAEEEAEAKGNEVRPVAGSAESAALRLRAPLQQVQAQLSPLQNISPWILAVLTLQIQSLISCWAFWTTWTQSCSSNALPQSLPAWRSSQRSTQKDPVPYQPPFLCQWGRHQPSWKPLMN
Nuclear receptor subfamily 1 group I member 3 (Homo sapiens), sequence (Q14994 whole entry, looked up, the tested form may be a part): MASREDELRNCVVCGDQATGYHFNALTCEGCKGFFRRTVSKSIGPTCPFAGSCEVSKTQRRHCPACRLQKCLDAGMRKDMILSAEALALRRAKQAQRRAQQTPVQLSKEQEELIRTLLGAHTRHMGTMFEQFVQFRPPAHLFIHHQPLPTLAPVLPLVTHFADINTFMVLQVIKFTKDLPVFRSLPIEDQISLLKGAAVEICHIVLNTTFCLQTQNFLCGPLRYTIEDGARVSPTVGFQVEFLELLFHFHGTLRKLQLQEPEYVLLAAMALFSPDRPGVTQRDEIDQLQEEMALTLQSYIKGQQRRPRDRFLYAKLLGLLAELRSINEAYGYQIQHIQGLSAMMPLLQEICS
Transcription factor Sp1 (Homo sapiens), sequence (P08047 whole entry, looked up): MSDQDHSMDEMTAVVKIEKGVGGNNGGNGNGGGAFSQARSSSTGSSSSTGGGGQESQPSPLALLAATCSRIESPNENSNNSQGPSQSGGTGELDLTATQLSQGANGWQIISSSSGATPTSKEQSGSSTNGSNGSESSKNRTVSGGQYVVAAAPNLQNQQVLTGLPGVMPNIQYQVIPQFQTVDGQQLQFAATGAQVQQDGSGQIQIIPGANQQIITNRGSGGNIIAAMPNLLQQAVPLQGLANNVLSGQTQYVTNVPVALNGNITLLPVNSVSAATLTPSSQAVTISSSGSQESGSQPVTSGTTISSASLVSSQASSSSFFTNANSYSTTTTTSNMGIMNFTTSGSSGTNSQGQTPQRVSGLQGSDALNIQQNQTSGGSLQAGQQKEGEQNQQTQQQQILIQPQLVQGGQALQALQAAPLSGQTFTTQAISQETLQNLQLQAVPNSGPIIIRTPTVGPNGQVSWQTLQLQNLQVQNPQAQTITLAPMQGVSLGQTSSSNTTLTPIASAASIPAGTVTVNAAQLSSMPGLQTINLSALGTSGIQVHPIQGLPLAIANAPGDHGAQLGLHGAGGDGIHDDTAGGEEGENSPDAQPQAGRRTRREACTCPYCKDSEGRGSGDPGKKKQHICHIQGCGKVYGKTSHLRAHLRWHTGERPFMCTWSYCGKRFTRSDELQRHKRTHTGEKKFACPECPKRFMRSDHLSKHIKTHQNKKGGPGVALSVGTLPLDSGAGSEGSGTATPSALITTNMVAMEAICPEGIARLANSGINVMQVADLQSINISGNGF
Signal transducer and activator of transcription 3 (Homo sapiens), sequence (P40763 whole entry, looked up): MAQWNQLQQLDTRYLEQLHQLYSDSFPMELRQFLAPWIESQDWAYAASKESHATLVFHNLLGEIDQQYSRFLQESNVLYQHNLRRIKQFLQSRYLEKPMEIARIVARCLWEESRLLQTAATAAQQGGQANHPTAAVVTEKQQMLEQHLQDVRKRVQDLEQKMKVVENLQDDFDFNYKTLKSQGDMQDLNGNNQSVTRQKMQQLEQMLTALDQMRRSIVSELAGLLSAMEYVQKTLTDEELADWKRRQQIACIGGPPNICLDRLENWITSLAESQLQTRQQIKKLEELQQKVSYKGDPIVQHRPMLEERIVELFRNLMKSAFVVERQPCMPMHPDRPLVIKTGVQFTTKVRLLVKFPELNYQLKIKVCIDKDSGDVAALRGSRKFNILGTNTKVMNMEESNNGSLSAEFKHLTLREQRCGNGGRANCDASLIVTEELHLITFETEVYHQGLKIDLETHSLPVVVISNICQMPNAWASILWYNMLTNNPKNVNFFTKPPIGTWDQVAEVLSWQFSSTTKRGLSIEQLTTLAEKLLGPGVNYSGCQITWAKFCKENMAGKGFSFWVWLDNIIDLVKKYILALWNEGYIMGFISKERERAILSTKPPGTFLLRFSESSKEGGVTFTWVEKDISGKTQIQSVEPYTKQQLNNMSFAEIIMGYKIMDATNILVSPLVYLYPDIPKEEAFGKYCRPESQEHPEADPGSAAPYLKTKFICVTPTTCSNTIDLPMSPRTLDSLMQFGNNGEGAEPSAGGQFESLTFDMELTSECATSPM
Estrogen receptor (Homo sapiens), sequence (P03372 whole entry, looked up, the tested form may be a part): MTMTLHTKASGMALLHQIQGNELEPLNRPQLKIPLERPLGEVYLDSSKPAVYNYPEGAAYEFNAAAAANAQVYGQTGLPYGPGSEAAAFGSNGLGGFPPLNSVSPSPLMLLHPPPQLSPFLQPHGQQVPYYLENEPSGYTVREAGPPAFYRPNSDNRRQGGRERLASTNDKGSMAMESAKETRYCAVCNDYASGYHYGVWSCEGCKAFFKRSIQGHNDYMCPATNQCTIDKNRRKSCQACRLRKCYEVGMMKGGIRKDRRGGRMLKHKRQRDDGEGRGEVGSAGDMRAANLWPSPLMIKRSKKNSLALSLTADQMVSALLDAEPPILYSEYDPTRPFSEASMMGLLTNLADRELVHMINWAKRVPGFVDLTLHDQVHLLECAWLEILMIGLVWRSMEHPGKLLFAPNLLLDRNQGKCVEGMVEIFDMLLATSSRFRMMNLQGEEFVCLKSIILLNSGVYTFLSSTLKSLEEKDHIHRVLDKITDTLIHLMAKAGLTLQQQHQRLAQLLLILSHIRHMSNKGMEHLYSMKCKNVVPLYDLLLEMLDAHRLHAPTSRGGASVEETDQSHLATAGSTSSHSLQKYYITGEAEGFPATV
Steroid hormone receptor ERR1 (Homo sapiens), sequence (P11474 whole entry, looked up, the tested form may be a part): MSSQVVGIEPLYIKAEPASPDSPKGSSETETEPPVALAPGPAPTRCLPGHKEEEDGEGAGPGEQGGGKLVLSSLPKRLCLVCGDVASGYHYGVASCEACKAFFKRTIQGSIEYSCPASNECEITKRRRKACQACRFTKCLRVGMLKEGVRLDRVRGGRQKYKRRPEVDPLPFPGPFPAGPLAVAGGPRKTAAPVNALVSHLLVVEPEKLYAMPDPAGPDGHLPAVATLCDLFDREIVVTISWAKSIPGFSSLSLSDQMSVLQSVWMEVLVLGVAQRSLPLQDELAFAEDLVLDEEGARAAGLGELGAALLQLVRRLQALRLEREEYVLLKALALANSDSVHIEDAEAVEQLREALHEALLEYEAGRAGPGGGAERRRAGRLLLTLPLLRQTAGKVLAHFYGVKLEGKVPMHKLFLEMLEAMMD

SMILES: C#C[C@]1(O)CC[C@H]2[C@@H]3CCc4cc(OC)ccc4[C@H]3CC[C@@]21C
- outcome [1]: inactive
- AC50 [2]: 5.32 µM (active)
- outcome [3]: inactive
- outcome [4]: inactive
- outcome [5]: inactive
- outcome [6]: inactive
- outcome [7]: inactive
- outcome [8]: inactive
- outcome [9]: inactive
- outcome [10]: inactive
- outcome [11]: inactive
- AC50 [12]: 139 µM (active)
- AC50 [13]: 0.921 µM (active)
- outcome [14]: inactive
- AC50 [15]: 0.00914 µM (active)
- outcome [16]: inactive
- outcome [17]: inactive
- outcome [18]: inactive

SMILES: C=CC/C=C/C/C=C/C/C=C/C
- outcome [1]: inactive
- outcome [3]: inactive
- outcome [4]: inactive
- outcome [5]: inactive
- outcome [6]: inactive
- outcome [7]: inactive
- outcome [8]: inactive
- outcome [9]: inactive
- outcome [10]: inactive
- outcome [11]: inactive
- outcome [12]: inactive
- outcome [13]: inactive
- outcome [14]: inactive
- outcome [15]: inactive
- outcome [16]: inactive
- outcome [17]: inactive

SMILES: O=C(O)C(F)(F)C(F)(F)C(F)(F)C(F)(F)C(F)(F)C(F)(F)C(F)(F)C(F)(F)C(F)(F)C(F)(F)C(F)(F)C(F)(F)F
- outcome [1]: inactive
- outcome [3]: inactive
- outcome [4]: inactive
- outcome [5]: inactive
- outcome [6]: inactive
- outcome [7]: inactive
- outcome [8]: inactive
- outcome [9]: inactive
- AC50 [10]: 100 µM (active)
- outcome [11]: inactive
- AC50 [12]: 65.5 µM (active)
- outcome [13]: inactive
- outcome [14]: inactive
- outcome [15]: inactive
- outcome [17]: inactive
- outcome [18]: inactive

SMILES: CCCCCC=O
- outcome [1]: inactive
- outcome [2]: inactive
- outcome [3]: inactive
- outcome [5]: inactive
- outcome [6]: inactive
- outcome [7]: inactive
- outcome [8]: inactive
- outcome [9]: inactive
- outcome [10]: inactive
- outcome [11]: inactive
- outcome [12]: inactive
- outcome [13]: inactive
- outcome [14]: inactive
- outcome [15]: inactive
- outcome [16]: inactive
- outcome [17]: inactive
- outcome [18]: inactive

SMILES: C=CC(F)(F)C(F)(F)C(F)(F)C(F)(F)C(F)(F)C(F)(F)C(F)(F)C(F)(F)F
- outcome [1]: inactive
- outcome [3]: inactive
- outcome [4]: inactive
- outcome [5]: inactive
- outcome [6]: inactive
- outcome [7]: inactive
- outcome [8]: inactive
- outcome [9]: inactive
- outcome [10]: inactive
- outcome [11]: inactive
- outcome [12]: inactive
- outcome [13]: inactive
- outcome [15]: inactive
- outcome [16]: inactive
- outcome [17]: inactive
- outcome [18]: inactive
